VP16 counter – VP16 counterscreen qHTS for inhibitors of ROR gamma transcriptional activity; Potency, µM (series often up to 53.6 µM), for the others: top-dose activity, negative = inhibition, usual class: inhibitors; actives 3.5% (n = 310,000); AID 2546, 2010; Drosophila S2 Gal4-VP16 UAS-luciferase, luminescence, 20 h;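 further: Gal4-VP16 expression switched on by copper sulfate through the metallothionein promoter; nearly all actives have a fitted effect of over 50% in size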
Tau fibril ThT – qHTS for Inhibitors of Tau Fibril Formation, Thioflavin T Binding; actives 2.1% (n = 270,000); recombinant tau K18 P301L, heparin-induced fibrillization, ThT fluorescence; Microtubule-associated protein tau (Homo sapiens), P10636; Potency, µM (titrated, usually from 57.4 µM), without a hit: at the top dose activity, negative = inhibition, hits mostly inhibitors; further: nearly all actives have a fitted effect of over 55% in size
Target sequence (P10636 561-689 P618L limits assumed): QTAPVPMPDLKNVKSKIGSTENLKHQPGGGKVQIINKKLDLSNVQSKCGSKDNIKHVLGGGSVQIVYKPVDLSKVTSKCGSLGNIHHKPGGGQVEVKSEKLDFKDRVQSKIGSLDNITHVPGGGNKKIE
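Recombinant human tau K18 fragment […] carrying P301L, 15 uM unlabeled plus 0.24 uM Alexa 594-labeled, was fibrillized with 20 uM heparin in 100 mM sodium acetate pH 7 for 6 hr at 37 C; 30 uM ThT fluorescence read after 1 hr.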
Tau fluor cs – Counterscreen qHTS for Inhibitors of Tau Fibril Formation, Fluorescence Polarization. tau K18 P301L (four-repeat tau fragment) Alexa594 fluorescence, heparin fibrillization. actives 0.93% (n = 280,000). Potency, µM (highest dose often 57.7 µM), inactives show at the top dose activity change, negative = decrease; further: nearly all actives have a fitted effect of over 55% in size
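Human K18 P301L tau (15 uM unlabeled plus 0.24 uM Alexa 594-labeled, final) in 100 mM sodium acetate pH 7 was mixed with compound and 20 uM heparin and incubated 6 hr at 37 C.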
Tau fibril FP – qHTS for Inhibitors of Tau Fibril Formation, Fluorescence Polarization; Microtubule-associated protein tau (Homo sapiens), P10636; K18 P301L tau heparin fibrillization, Alexa594 FP, 6 h; Potency, µM (highest dose often 57.7 µM), for the others: at the highest dose activity, negative = inhibition, most hits filed as inhibitors; actives 0.39% (n = 280,000); AID 1468, 2008; further: nearly all actives have a fitted effect of over 55% in size
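Compound effects on tau fibrillization are measured by Alexa 594 fluorescence polarization (ex 555, em 632 nm). K18 P301L tau is used at 15 uM with 0.24 uM labeled tracer, and 20 uM heparin induces aggregation over 6 hr at 37 C.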
RORgamma inh – qHTS for inhibitors of ROR gamma transcriptional activity | Nuclear receptor ROR-gamma (Mus musculus), P51450 | Drosophila S2 Gal4-RORgamma UAS-luciferase reporter, 20 h | Potency, µM (highest dose often 53.6 µM), inactives show at the highest dose activity change, negative = inhibition, most hits filed as inhibitors | actives 5.4% (n = 310,000); further: nearly all actives have a fitted effect of over 60% in size
Target sequence (P51450 whole entry, looked up, the tested form may be a part): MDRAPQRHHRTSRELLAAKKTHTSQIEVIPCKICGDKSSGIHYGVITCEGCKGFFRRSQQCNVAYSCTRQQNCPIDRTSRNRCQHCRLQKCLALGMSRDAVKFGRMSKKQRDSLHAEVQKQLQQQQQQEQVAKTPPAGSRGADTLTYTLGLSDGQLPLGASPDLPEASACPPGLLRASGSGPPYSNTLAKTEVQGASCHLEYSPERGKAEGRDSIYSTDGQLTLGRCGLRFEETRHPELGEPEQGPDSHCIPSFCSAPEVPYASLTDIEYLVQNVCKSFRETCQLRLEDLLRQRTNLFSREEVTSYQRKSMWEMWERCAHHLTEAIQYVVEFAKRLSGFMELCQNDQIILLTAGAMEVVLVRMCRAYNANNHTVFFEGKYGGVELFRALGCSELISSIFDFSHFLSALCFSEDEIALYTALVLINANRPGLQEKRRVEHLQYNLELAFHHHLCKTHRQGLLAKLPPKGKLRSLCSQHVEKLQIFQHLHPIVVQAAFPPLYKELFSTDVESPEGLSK
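Drosophila S2 cells stably expressing Gal4-DBD/mouse RORγ fusion under metallothionein promoter plus UAS-luciferase; compound 1 h, then 700 uM CuSO4 induction for 20 h at ambient temperature; inhibition read as reduced luminescence.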
Starred values were filed as active, the others as inactive; ? = inconclusive; / = no result shown; [ ] = another dose, or the depositor's remark. Sampled rows, rich in hits. Any-hit rate of the full collection: about 7.3%. The call rests on the fitted dose curve; in most records, active means well fitted curve in the direction sought with a large enough effect; inconclusive means small, poorly fitted or top-dose-only effect, or another doubt; inactive means no such curve, though single readings can be large; an effect the other way counts as inactive or inconclusive. On the % scale 0 is the no-effect control and ±100 the full control effect; potency means the concentration at half of the fitted maximal effect.

SMILES	VP16 counter	Tau fibril ThT	Tau fluor cs	Tau fibril FP	RORgamma inh
CCN1CCc2c(sc(NC(=O)c3cc4ccccc4cc3OC)c2C(N)=O)C1	5.62µM*	/	/	/	4.47µM*
Cc1cc(C(=O)NNC(=S)NC(=O)/C=C/c2ccccc2Cl)n[nH]1	12.6µM*	?	-20.0%	11.8%	?
CCOC(=O)c1c(NC(=O)COc2cccc(C(F)(F)F)c2)sc2c1CCC(C)C2 (configuration not stated)	/	?	-26.6%	-9.9%	/
O=Cc1ccc(-c2ccccc2OC(F)(F)F)o1	1.3%	-7.5%	-9.3%	-5.9%	-8.5%
Cc1cccnc1Nc1nc(-c2ccccn2)cs1	?	?	-11.0%	-0.7%	0.0224µM*
CCCCNC(=S)Nc1ccccc1F	?	-1.8%	-8.3%	-3.7%	11.2µM*
COc1ccccc1Nc1nc(N)nc(CN2CCC(Cc3ccccc3)CC2)n1	?	-10.1%	-11.3%	2.3%	8.91µM*
CC1(C)CC(=O)C(N=Nc2cccc([N+](=O)[O-])c2)=C(O)C1	-17.7%	-13.9%	-11.8%	-4.4%	-36.6%
Cc1ccc(C(=O)O)cc1NC(=O)Nc1cccc2ccccc12	-3.9%	/	/	/	-10.1%
CCOC(=O)N1CCN(C(=O)c2cc(COc3cccc(C(F)(F)F)c3)on2)CC1	7.0%	/	/	/	?
Cc1cc(C)n(-c2nncc(-c3ccccc3)n2)n1	?	?	-16.1%	-3.8%	?
N/C(=N\NC(=O)c1ccccc1Cl)c1cc2ccccc2oc1=O	?	?	-11.1%	-0.6%	14.1µM*
O=C(Cc1ccc(Cl)cc1)Nc1ncc([N+](=O)[O-])s1	?	?	-13.7%	11.2%	?
Cc1cccc(NC(=S)NC(=O)c2ccc(-c3ccccc3)cc2)n1	?	/	/	/	3.98µM*
O=C(CN1C(=O)S/C(=C\c2ccc(O)c([N+](=O)[O-])c2)C1=O)Nc1ccc(N2CCOCC2)cc1	19.6%	/	/	/	0.5%
CCN(CC)CCCCn1c(-c2ccccc2)nc2c(NC3CCCCC3)nc(C)nc21	-15.2%	-7.7%	-6.0%	-0.1%	?
N#CC(C#N)=C1C=CC=CN1/C(=C\c1ccco1)C(=O)c1ccc(Br)cc1	1.26µM*	11.2µM*	-27.7%	?	3.55µM*
C=CCn1c(O)c(/C=C2\C=NN=C2c2ccccc2)sc1=S	-1.2%	?	?	?	-23.9%
Cc1ccc(NC(=O)CN2C(=S)NC(C)(C)CC2C)cc1Cl (configuration not stated)	?	-0.8%	-6.4%	2.7%	14.1µM*
CCn1c(CN2CCN(c3ccc(Cl)cc3)CC2)nc2ccccc21	8.91µM*	?	-19.6%	-2.0%	10µM*
CCCCOc1cccc(C(=O)Nc2ccc(NC(=O)c3cccs3)cc2)c1	0.1µM*	/	/	/	?
C/C(CC(=O)NCc1ccccc1)=N\NC(=O)c1cnccn1	-6.5%	-3.7%	1.9%	5.5%	10.1%
Cc1nc2cc(N3CCN(C)CC3)c(NC(=O)Cc3ccccc3)cc2c(=O)n1Cc1ccccc1	?	-15.2%	-7.4%	7.0%	7.08µM*
CC(=O)O[C@H]1C(=O)[C@@]2(C)C([C@H](OC(=O)c3ccccc3)[C@]3(O)C[C@H](OC(=O)[C@H](O)[C@@H](NC(=O)c4ccccc4)c4ccccc4)C(C)=C1C3(C)C)[C@]1(OC(C)=O)CO[C@@H]1C[C@@H]2O (some centres not stated)	/	-14.4%	-22.2%	-3.4%	/
COc1ccc(C(=O)N/N=C/c2sc3ccccc3c2O)cc1	3.98µM*	1.78µM*	?	-0.1%	2.24µM*
SMILES	VP16 counter	Tau fibril ThT	Tau fluor cs	Tau fibril FP	RORgamma inh
COc1ccc(C(=O)N=c2nc3ccccn3s2)cc1	3.98µM*	?	-16.2%	?	2.24µM*
COc1cc(Br)cc(/C=C/c2ccc3cccc(O)c3n2)c1O	3.16µM*	/	/	/	2.51µM*
C=CC1=C2C=C(C3CC3)N(CCN3CCOCC3)C=C2C(=O)C(C)(OC(=O)c2ccco2)C1=O (configuration not stated)	/	-5.3%[11.5 µM]	-1.3%[11.6 µM]	-0.8%[11.6 µM]	/
O=C1NCCCc2c1oc1ccc(O)cc21	?	6.5%	-1.7%	-9.9%	20.2%
Cc1ccccc1-c1nc2c3ccccc3nc(=S)n2[nH]1	1µM*	/	/	/	0.282µM*
CCC(=O)Nc1cccc(C(=O)/C=C/c2ccccc2)c1	?	?	1.1%	3.0%	15.8µM*
O=C(Nc1nc2n(n1)C(c1ccc(F)cc1)CC(c1ccccc1)N2)c1ccco1 (configuration not stated)	7.08µM*	-15.3%	-11.3%	2.9%	3.16µM*
CC1=Nc2ccccc2/C1=C/c1sc(=N)n(-c2nccs2)c1O	0.794µM*	5.01µM*	11.2µM*[quencher]	?	0.631µM*
COc1ccc(-c2cn(-c3ccccc3)nc2C(=O)O)cc1OC	-1.2%	/	/	/	-4.2%
CCCCc1nn2c(=O)cc(COC(=O)c3ccccc3NC(=O)c3cccs3)nc2s1	/	12.3%	5.4%	0.5%	/
COc1ccc(N2CSC3=C(C#N)C(c4cccc(OC)c4OC)CC(=O)N3C2)cc1 (configuration not stated)	0.9%	17.8µM*	-25.4%	?	-44.8%
Cc1[nH]c2ccccc2c1/C=N/Nc1ccccc1[N+](=O)[O-]	-7.2%	1.78µM*	2µM*[quencher]	?	?
CCCc1cc(-c2[nH]ncc2-c2ccc3c(c2)OCCCO3)c(O)cc1O	?	?	10µM*[quencher]	?	?
CC(=O)c1cc(O)c2ccccc2c1O	-10.3%	28.2µM*	?	?	-22.2%
COc1nc(NCc2ccco2)nc(NC2CCCCC2)n1	?	-15.1%	-5.4%	2.9%	?
COc1ccc(Cc2[nH]n3c(=O)cc(C(C)C)nc3c2-c2ccccc2)cc1	10µM*	-8.2%	1.6%	-11.2%	3.55µM*
CC(C)(C)OC(=O)N1CCN(CCNC(=O)c2ccccc2)CC1	-6.6%	/	/	/	10.7%
CCn1c(=NC(=O)c2ccc3c(c2)OCCO3)sc2c(C)ccc(OC)c21	/	?	-15.3%	-13.5%	/
Fc1ccc(-n2ncc3c(Nc4cccc(Cl)c4)ncnc32)cc1	/	?	?	10µM*	/
Cc1cc(OCc2n[nH]c(=S)n2-c2ccccc2)ccc1Cl	3.55µM*	/	/	/	2.51µM*
Cc1ccc(NC2(c3ccccc3)C(=O)c3ccccc3C2=O)cc1F	/	-16.7%	?	-6.4%	/
CCOC(=O)C1=C(C)Nc2nc(=S)[nH]n2C1c1ccc(Cl)cc1 (configuration not stated)	-13.5%	?	-10.7%	-7.3%	10µM*
CCN1C(=O)[C@H]2[C@@H](c3ccc(C)cc3)N3C(=O)N(c4ccccc4)C(=O)[C@@]3(C)[C@H]2C1=O	4.0%	/	/	/	-0.6%
CCn1c(CNC(=O)COc2ccc(C(C)C)cc2)nnc1SCC(=O)Nc1ccccc1C(C)C	20µM*	-13.3%	-9.4%	4.0%	30.5%
COc1ccccc1NC(=S)NCCc1c[nH]c2ccccc12	?	-13.3%	-25.0%	14.3%	14.1µM*

From PubChem BioAssay
